The assay can be described thus: EMT-state selective cytotoxicity in co-culture – imaging, PC-3E GFP, TEM4-18 mCherry, primary screen (AID 1345086).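 As to all read-outs here: cells exposed to compound for 72 h before imaging.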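 As to red/green cell ratio (normalised): normalised mesenchymal count divided by normalised epithelial count so high means epithelial killing.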 To be noted: PC-3E GFP / TEM4-18 mCherry co-culture, imaging cell counts, at 1 µM; for red/green cell ratio (normalised): actives lie on both sides, counts scaled to control wells, 1 = unselective.
Where [1] appears, read: measured here: epithelial PC-3E GFP cell survival.
Setting [2] is: measured here: mesenchymal TEM4-18 mCherry cell survival.

The source made the active and inactive calls.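 The calls were made as follows: active = compounds killing one labelled cell type while sparing the other, by normalised counts and ratio limits, not self-fluorescent; inactive = the rest.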

Take `CCCC1=CC(=O)[C@H](O)[C@H]1O`: the red/green cell ratio (normalised) is 1.01 (inactive). For the same molecule, the normalised cell number under setting [1] came out at 1.02. The same molecule gave a normalised cell number under setting [2] of 1.02.
For `CC(=O)OCC1O[C@H](Sc2ccc(C)cc2)[C@@H]2[C@@H](OC(=O)N2C(=O)OCc2ccccc2)C1OC(C)=O` (stereo not given in full), the red/green cell ratio (normalised) was 0.78 (inactive). This molecule displayed a normalised cell number under setting [1] of 1.24. The molecule further showed a normalised cell number under setting [2] of 0.96.
Taken in the same sequence, the figures for `COC(=O)C1O[C@H](O[Si](C)(C)C(C)(C)C)[C@@H](O)[C@@H](OC(=O)c2ccccc2)C1OC(=O)c1ccccc1` (stereo not given in full) were 0.98 (inactive), 1.18 and 1.15.
Taken in the same sequence, the figures for `O=C(O)C(O)[C@H](O)[C@H](O)[C@H](O)[C@H](O)CO` (stereo not given in full) were 1.28 (inactive), 1.07 and 1.37.
Consider `CC(=O)OCC(=O)[C@H]1CCC2C3CC=C4C[C@@H](O)CC[C@]4(C)C3CC[C@@]21C` (stereo not given in full), for which the red/green cell ratio (normalised) is 0.94 (inactive). The molecule also returned a normalised cell number under setting [1] of 0.99. For the same molecule, the normalised cell number under setting [2] turned out to be 0.93.
Turning to `OC[C@H]1O[C@H](Oc2cc(O)cc(/C=C/c3ccc(O)cc3)c2)[C@H](O)[C@@H](O)[C@@H]1O`, the red/green cell ratio (normalised) was 0.79 (inactive). For the same molecule, the normalised cell number under setting [1] came to 1.3. The same molecule had a normalised cell number under setting [2] of 1.03.
Consider `CC(C)CCCC(C)C1CCC2C3CC(=O)[C@H]4C[C@@H](O)CC[C@]4(C)C3CC[C@]12C` (stereo not given in full), for which the red/green cell ratio (normalised) is 1.01 (inactive). In addition, under setting [1], the normalised cell number worked out at 1.04. Also, the normalised cell number under setting [2] was 1.05.
For the molecule `CC1CC2OC2/C=C/C(O)CC(=O)O1` (stereo not given), the red/green cell ratio (normalised) is 0.97 (inactive). The molecule further returned a normalised cell number under setting [1] of 1.06. For the same molecule, under setting [2], the normalised cell number was determined as 1.02.
Regarding `C[C@]12C=CC(=O)NC1CCC1C2CC[C@@]2(C)C1CC[C@@H]2C(=O)Nc1cc(C(F)(F)F)ccc1C(F)(F)F` (stereo not given in full), the red/green cell ratio (normalised) was 0.83 (inactive). The molecule also displayed a normalised cell number under setting [1] of 1.1. For the same molecule, the normalised cell number under setting [2] was 0.91.
Taken in the same sequence, the figures for `COC(=O)NC1[C@@H](O)C(O)C(CO)O[C@H]1Sc1ccccc1` (stereo not given in full) were 0.91 (inactive), 1.06 and 0.96.
For `COC(=O)C[C@H]1C(C)(C)C(=O)[C@@H]2CC3=C4CC(=O)O[C@@H](c5ccoc5)[C@]4(C)CCC3C1(C)C2=O` (stereo not given in full), the red/green cell ratio (normalised) is 1.01 (inactive). Also, the normalised cell number under setting [1] came to 0.78. In addition, the normalised cell number under setting [2] stood at 0.78.
On to `O=Cc1ccccc1O[C@@H]1O[C@H](CO)[C@H](O)[C@@H](O)[C@H]1O`, for which the red/green cell ratio (normalised) was 0.97 (inactive). Under setting [1], the normalised cell number is 0.92. Under setting [2], this molecule returned a normalised cell number of 0.9.
As for `C[C@H]1C[C@H]2O[C@@H]2/C=C\C=C\C(=O)Cc2c(Cl)c(O)cc(O)c2C(=O)O1`, the red/green cell ratio (normalised) is 0.97 (inactive). The molecule also registered a normalised cell number under setting [1] of 0.89. Besides, the normalised cell number under setting [2] was determined as 0.87.
For `CC(=O)O[C@H]1CCC2(C)C3=C(CCC2C1(C)C)[C@@]1(C)CC[C@@H](C(C)CCC=C(C)C)[C@]1(C)CC3` (stereo not given in full), the red/green cell ratio (normalised) was 1.21 (inactive). Further, the normalised cell number under setting [1] is 0.67. The molecule further displayed a normalised cell number under setting [2] of 0.81.
`CC(C)[C@H]1COC(=O)N1C(=O)CC(C)N1C(=S)OC[C@H]1c1ccccc1` (stereo not given in full): the red/green cell ratio (normalised) was 1.05 (inactive). Moreover, the normalised cell number under setting [1] was 1.07. Under setting [2], the normalised cell number was determined as 1.12.
In the case of `COc1ccc(-c2oc3ccccc3c(=O)c2OC)cc1`, the red/green cell ratio (normalised) was 0.92 (inactive). This molecule also had a normalised cell number under setting [1] of 1.18. The molecule also gave a normalised cell number under setting [2] of 1.08.
For `O=c1c(O)c(-c2ccccc2)oc2ccc3occc3c12`, the red/green cell ratio (normalised) was 0.81 (inactive). The same molecule displayed a normalised cell number under setting [1] of 1.22. Moreover, the normalised cell number under setting [2] was 0.99.
`O=C(O)[C@@H](S)[C@@H](S)C(=O)O`: the red/green cell ratio (normalised) is 1.16 (inactive). In addition, under setting [1], the normalised cell number is 0.95. The normalised cell number under setting [2] was 1.1.
The matching figures for `C/C=C/[C@@H]1CC[C@@H]2C[C@H](C)CC[C@H]2[C@]1(C)C(=O)[C@H]1OC(=O)[C@@H](CO)N(C)C1=O`: 1.09 (inactive), 1.06 and 1.15.
In the case of `O=C(O)C(c1ccccc1)c1ccccc1`, the red/green cell ratio (normalised) was 1.12 (inactive). Under setting [1], the normalised cell number was determined as 1.01. The normalised cell number under setting [2] was 1.13.
Consider `CCC1=CC2CN(C1)Cc1c([nH]c3ccccc13)[C@@](C(=O)OC)(c1cc3c(cc1OC)N(C)[C@H]1[C@@](O)(C(=O)OC)[C@H](OC(C)=O)[C@]4(CC)C=CCN5CC[C@]31[C@@H]54)C2` (stereo not given in full), for which the red/green cell ratio (normalised) was 1.47 (inactive). This molecule showed a normalised cell number under setting [1] of 0.13. For the same molecule, the normalised cell number under setting [2] was determined as 0.2.
Take `Nc1nc2ncc(CNc3ccc(C(=O)NC(CCC(=O)O)C(=O)O)cc3)nc2c(=O)[nH]1` (stereo not given): the red/green cell ratio (normalised) was 1.18 (inactive). For the same molecule, the normalised cell number under setting [1] is 1.04. The normalised cell number under setting [2] turned out to be 1.23.
For the molecule `CO/C(C)=C1/C(=O)C(CO)OC1O` (stereo not given), the red/green cell ratio (normalised) is 1.02 (inactive). Under setting [1], the normalised cell number turned out to be 0.93. Under setting [2], the normalised cell number is 0.95.
The matching figures for `COC(=O)/C(=C1\OC(=O)C(c2ccccc2)=C1O)c1ccccc1`: 1.05 (inactive), 1.05 and 1.11.
Take `Clc1ccc2ncc(Cl)nc2c1`: the red/green cell ratio (normalised) was 1.15 (inactive). Besides, under setting [1], the normalised cell number was determined as 0.91. Further, under setting [2], the normalised cell number is 1.05.
Take `CC(CC(=O)N1C(=O)OC[C@H]1c1ccccc1)N1CCOC1=S` (stereo not given in full): the red/green cell ratio (normalised) was 0.87 (inactive). Moreover, the normalised cell number under setting [1] is 1.09. The molecule further displayed a normalised cell number under setting [2] of 0.95.
The matching figures for `C=C(C)[C@@H]1CC[C@]2(CO)CC[C@]3(C)[C@H](CCC4[C@@]5(C)CC[C@H](O)C(C)(C)C5CC[C@]43C)C12` (stereo not given in full): 0.84 (inactive), 1.09 and 0.91.
Take `COC(=O)C[C@@H]1C2(C)C(=O)[C@@H](CC3=C4C=C(OC)O[C@@H](c5ccoc5)[C@]4(C)CCC32)[C@H](O)C1(C)C` (stereo not given in full): the red/green cell ratio (normalised) is 1.13 (inactive). In addition, under setting [1], the normalised cell number amounted to 0.99. The molecule also displayed a normalised cell number under setting [2] of 1.12.
In the case of `O=C(NCC1O[C@@H](OC2C(NC(=O)c3ccccc3)C[C@@H](NC(=O)c3ccccc3)[C@H](OS(=O)(=O)O)[C@H]2OC2OC(COS(=O)(=O)O)C(OC3OC(CNC(=O)c4ccccc4)[C@@H](OS(=O)(=O)O)[C@H](OS(=O)(=O)O)[C@H]3NC(=O)c3ccccc3)C2OS(=O)(=O)O)[C@H](NC(=O)c2ccccc2)[C@@H](OS(=O)(=O)O)C1OS(=O)(=O)O)c1ccccc1` (stereo not given in full), the red/green cell ratio (normalised) is 0.97 (inactive). Also, the normalised cell number under setting [1] is 0.96. The same molecule returned a normalised cell number under setting [2] of 0.93.
As for `Clc1ccc(Br)cc1OCC1CCCNC1` (stereo not given), the red/green cell ratio (normalised) is 0.91 (inactive). Also, the normalised cell number under setting [1] was 1.28. Further, the normalised cell number under setting [2] was found to be 1.17.

(Values after PubChem BioAssay.)
